Our source for the IRF reporter and viability score values is the supplement of paper PMC10646978.

± gives the standard deviation.

The test system of one experiment is RAW-Dual (murine macrophage reporter line). Briefly: IRF reporter (Lucia luciferase) activity fold change vs agonist alone; higher = enhanced IRF activity. The note with it: modulator concentration 10 µM; agonist: MPLA […]. Put shortly: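 RAW-Dual murine macrophage reporter cells were seeded at 50 000 per well in 384-well plates and pre-incubated 1 hour at 37 °C with compound pin-transferred to 10 μM final. After 1 hour, a PRR agonist was added and cells incubated overnight. Supernatant NF-κB (SEAP, QUANTI-Blue, 620 nm absorbance) and IRF (Lucia luciferase, QUANTI-Luc, luminescence) signals were divided by the mean agonist-only control on the same plate to give fold change. Two replicate plates were averaged, with errors by propagation.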
For `O=C(CSc1nc2c(c(=O)n1-c1ccccc1)SCC2)N1CCN(c2ccccc2)CC1`, the IRF reporter was 0.953 ± 0.076.

For the molecule `CCNC(=O)CCC/C=C\C[C@@H]1[C@@H](/C=C/C(O)CCc2ccccc2)[C@@H](O)C[C@@H]1O` (stereo not given in full), the IRF reporter stood at 0.95 ± 0.1.

Take `CCOc1cc(CC(=O)N[C@@H](CC(C)C)c2ccccc2N2CCCCC2)ccc1C(=O)O`: the IRF reporter amounted to 1.26 ± 0.18.

With `CC1CC(=O)C2=C(C1)OC(N)=C(C#N)C2c1ccc(Cl)cc1` (stereo not given), the IRF reporter turned out to be 0.909 ± 0.13.

Consider `COc1ccc(C=NNC(=O)CSc2nnc(-c3ccncc3)n2-c2ccccc2)cc1OC`, for which the IRF reporter was determined as 1.01 ± 0.12.

With `COc1cc2c3cc1Oc1cc(ccc1O)OC1c4c(cc(OC)c(O)c4Oc4ccc(cc4)CC3N(C)CC2)CCN1C` (stereo not given), the IRF reporter came to 1.34 ± 0.13.

For the molecule `O=C(C(Cl)Cl)N1CCN(Cc2ccccc2)CC1`, the IRF reporter was 1.28 ± 0.24.

Turning to `Cl.Cl.O=C1c2c(O)ccc(O)c2C(=O)c2c(NCCNCCO)ccc(NCCNCCO)c21`, the IRF reporter came to 0.0943 ± 0.0079.

As to `CC(C)NCC(O)COCCOc1ccc(C(C)(C)C)cc1.Cl` (stereo not given), the IRF reporter came out at 1.57 ± 0.37.

In the case of `O=c1[nH]cnc2scc(-c3ccc(Br)cc3)c12`, the IRF reporter was determined as 1.29 ± 0.16.

`O=C(O)CCCCCN1C(=O)c2ccccc2C1=O`: the IRF reporter amounted to 1.5 ± 0.23.

As to `CC1=C(C(=O)OCCN(Cc2ccccc2)c2ccccc2)C(c2cccc([N+](=O)[O-])c2)C(P2(=O)OCC(C)(C)CO2)=C(C)N1` (stereo not given), the IRF reporter was 0.736 ± 0.074.

Turning to `c1cn2cc(-c3ccc4cn[nH]c4c3)nc(Nc3ccc(N4CCOCC4)cc3)c2n1`, the IRF reporter was 1.1 ± 0.26.

As for `Cc1nc(-c2ccc(S(=O)(=O)NC3CCc4nc(N(C)C)ncc4C3)cc2)co1` (stereo not given), the IRF reporter amounted to 1.35 ± 0.27.

With `CC(Oc1cccc(Cl)c1)C(=O)NCc1ccncc1` (stereo not given), the IRF reporter is 0.988 ± 0.11.

`C#Cc1cccc(Nc2ncnc3cc(OCCOC)c(OCCOC)cc23)c1.Cl`: the IRF reporter amounted to 0.0986 ± 0.027.

In the case of `CCOC(=O)C1=C[C@]2(CC)CCCN3CCc4c(n1c1ccccc41)[C@@H]32`, the IRF reporter was determined as 1.4 ± 0.46.

Regarding `CC(=O)NC(CS)C(=O)O` (stereo not given), the IRF reporter was 1.08 ± 0.18.

Regarding `COc1ccc(Cl)cc1C(=O)Nc1cc(C(F)(F)F)cc(C(F)(F)F)c1`, the IRF reporter is 1.19 ± 0.23.

In the case of `Cc1ccc(OCCCOc2cccc3cccnc23)c(Cl)c1`, the IRF reporter turned out to be 1.05 ± 0.076.

On to `CCOc1ccc(Nc2oc(-c3ccc(COc4ccc(C)cc4)o3)nc2C#N)cc1`, for which the IRF reporter came to 1.67 ± 0.41.

In the case of `Cc1cn([C@H]2C=C[C@@H](CO)O2)c(=O)[nH]c1=O` [Prestw-1279], the IRF reporter came to 0.877 ± 0.13.

As for `CCc1ccc2ncc(C#N)c(Nc3cc(OC)c(OC)c(OC)c3)c2c1.Cl`, the IRF reporter amounted to 0.725 ± 0.17.

For `Br.COc1ccc(C2=NN(c3nc(-c4ccc(OC)c(F)c4)cs3)C(c3ccc(OC)cc3)C2)cc1` (stereo not given), the IRF reporter came to 1.05 ± 0.39.

`Cc1c(C)n2c3c(=O)n(Cc4ccccc4F)c(=O)n(C)c3nc2n1CCCN1CCOCC1`: the IRF reporter is 1.05 ± 0.37.

As to `CNC(=O)c1ccccc1Sc1ccc2c(/C=C/c3ccccn3)n[nH]c2c1`, the IRF reporter is 0.259 ± 0.048.

Take `NC[C@@H]1O[C@H](O[C@@H]2[C@@H](CO)OC(O[C@@H]3[C@@H](O)[C@H](N)C[C@H](N)[C@H]3O[C@H]3O[C@H](CN)[C@@H](O)[C@H](O)[C@H]3N)[C@@H]2O)[C@H](N)[C@@H](O)[C@@H]1O.O=S(=O)(O)O` (stereo not given in full): the IRF reporter was determined as 1.11 ± 0.12.

Consider `CS(=O)(=O)N(CC(=O)Nc1ccccc1Cl)c1ccc(Cl)c(C(F)(F)F)c1`, for which the IRF reporter amounted to 1.25 ± 0.2.

`N#CC(=Cc1c(F)cccc1Cl)C(=O)Nc1ccc(Cl)cc1`: the IRF reporter was found to be 1.25 ± 0.13.

On to `O=c1cc(CO)occ1O`, for which the IRF reporter was determined as 1.33 ± 0.19.

As to `O=C(NCC1CCCN1c1nccs1)C1CC1` (stereo not given), the IRF reporter was 1.18 ± 0.54.

For `CCOCC(=O)Nc1ccc(N2CCCCC2=O)c(C)c1`, the IRF reporter was 1 ± 0.3.

For `C[C@H](N[C@@H](CCc1ccccc1)C(=O)O)C(=O)N1CCC[C@H]1C(=O)O.O.O`, the IRF reporter stood at 0.906 ± 0.077.

Regarding `CN(C)C1C(O)=C(C(N)=O)C(=O)C2(O)C(O)=C3C(=O)c4c(O)ccc(Cl)c4C(O)C3CC12.Cl` (stereo not given), the IRF reporter came out at 1.08 ± 0.15.

For the molecule `Cc1ccc(CN2C3=NCCCN3c3ccccc32)cc1.Cl`, the IRF reporter was found to be 1.34 ± 0.2.

For the molecule `O=C(O)c1ccc2c(c1)nc(Nc1cccc(Cl)c1)c1ccncc12`, the IRF reporter worked out at 0.832 ± 0.083.

For the molecule `COc1cc(Nc2ncc3c(n2)-c2ccc(Cl)cc2C(c2c(F)cccc2OC)=NC3)ccc1C(=O)O`, the IRF reporter came to 1.06 ± 0.15.

As to `CC(C)CN(C[C@@H](O)[C@H](Cc1ccccc1)NC(=O)O[C@H]1CO[C@H]2OCC[C@H]21)S(=O)(=O)c1ccc(N)cc1.CCO`, the IRF reporter was found to be 1 ± 0.081.

As to `OC(Cn1cncn1)(Cn1cncn1)c1ccc(F)cc1F`, the IRF reporter is 1.62 ± 0.18.

On to `C=Cc1c(C)c2cc3nc(cc4[nH]c(cc5nc(cc1[nH]2)C(C)=C5CCC(=O)O)c(CCC(=O)OC)c4C)[C@@]1(C)C3=CC=C(C(=O)OC)[C@H]1C(=O)OC`, for which the IRF reporter turned out to be 0.0518 ± 0.015.

The test system is the same in a further experiment. Briefly: viability score (confluency relative to resting cells, overnight) (fraction); higher = more viable, active = viable (0.7 or more). The conditions noted are these: modulator concentration 10 µM. The gist of the method:
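In 384-well plates, RAW-Dual macrophages received compound at a final 10 μM overnight. Two confluency masks were then made with IncuCyte software from IncuCyte images of all imaged wells. The viability score is defined as confluency relative to resting cells. Passing the cutoff required both masks to lie above 70% of resting cells.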
With `O=C(CSc1nc2c(c(=O)n1-c1ccccc1)SCC2)N1CCN(c2ccccc2)CC1`, the viability score is 1 (active).

With `CCNC(=O)CCC/C=C\C[C@@H]1[C@@H](/C=C/C(O)CCc2ccccc2)[C@@H](O)C[C@@H]1O` (stereo not given in full), the viability score was 1.01 (active).

Consider `CCOc1cc(CC(=O)N[C@@H](CC(C)C)c2ccccc2N2CCCCC2)ccc1C(=O)O`, for which the viability score was 0.683 (inactive).

Turning to `CC1CC(=O)C2=C(C1)OC(N)=C(C#N)C2c1ccc(Cl)cc1` (stereo not given), the viability score was 0.992 (active).

With `COc1ccc(C=NNC(=O)CSc2nnc(-c3ccncc3)n2-c2ccccc2)cc1OC`, the viability score is 0.998 (active).

Consider `COc1cc2c3cc1Oc1cc(ccc1O)OC1c4c(cc(OC)c(O)c4Oc4ccc(cc4)CC3N(C)CC2)CCN1C` (stereo not given), for which the viability score was 0.995 (active).

For `O=C(C(Cl)Cl)N1CCN(Cc2ccccc2)CC1`, the viability score was 1.01 (active).

Take `Cl.Cl.O=C1c2c(O)ccc(O)c2C(=O)c2c(NCCNCCO)ccc(NCCNCCO)c21`: the viability score was 0.388 (inactive).

As for `CC(C)NCC(O)COCCOc1ccc(C(C)(C)C)cc1.Cl` (stereo not given), the viability score is 0.934 (active).

Turning to `O=c1[nH]cnc2scc(-c3ccc(Br)cc3)c12`, the viability score was 0.975 (active).

`O=C(O)CCCCCN1C(=O)c2ccccc2C1=O`: the viability score is 1.03 (active).

In the case of `CC1=C(C(=O)OCCN(Cc2ccccc2)c2ccccc2)C(c2cccc([N+](=O)[O-])c2)C(P2(=O)OCC(C)(C)CO2)=C(C)N1` (stereo not given), the viability score is 1 (active).

As for `c1cn2cc(-c3ccc4cn[nH]c4c3)nc(Nc3ccc(N4CCOCC4)cc3)c2n1`, the viability score was 0.978 (active).

With `Cc1nc(-c2ccc(S(=O)(=O)NC3CCc4nc(N(C)C)ncc4C3)cc2)co1` (stereo not given), the viability score is 0.919 (active).

As to `CC(Oc1cccc(Cl)c1)C(=O)NCc1ccncc1` (stereo not given), the viability score was 1.02 (active).

As to `C#Cc1cccc(Nc2ncnc3cc(OCCOC)c(OCCOC)cc23)c1.Cl`, the viability score is 0.853 (active).

`CCOC(=O)C1=C[C@]2(CC)CCCN3CCc4c(n1c1ccccc41)[C@@H]32`: the viability score was 0.949 (active).

Take `CC(=O)NC(CS)C(=O)O` (stereo not given): the viability score was 1.03 (active).

Consider `COc1ccc(Cl)cc1C(=O)Nc1cc(C(F)(F)F)cc(C(F)(F)F)c1`, for which the viability score is 1.01 (active).

On to `Cc1ccc(OCCCOc2cccc3cccnc23)c(Cl)c1`, for which the viability score was 1.01 (active).

Turning to `CCOc1ccc(Nc2oc(-c3ccc(COc4ccc(C)cc4)o3)nc2C#N)cc1`, the viability score is 0.832 (active).

Take `Cc1cn([C@H]2C=C[C@@H](CO)O2)c(=O)[nH]c1=O` [Prestw-1279]: the viability score was 0.998 (active).

`CCc1ccc2ncc(C#N)c(Nc3cc(OC)c(OC)c(OC)c3)c2c1.Cl`: the viability score was 0.903 (active).

In the case of `Br.COc1ccc(C2=NN(c3nc(-c4ccc(OC)c(F)c4)cs3)C(c3ccc(OC)cc3)C2)cc1` (stereo not given), the viability score was 1.01 (active).

Regarding `Cc1c(C)n2c3c(=O)n(Cc4ccccc4F)c(=O)n(C)c3nc2n1CCCN1CCOCC1`, the viability score was 1.01 (active).

Take `CNC(=O)c1ccccc1Sc1ccc2c(/C=C/c3ccccn3)n[nH]c2c1`: the viability score is 0.897 (active).

As to `NC[C@@H]1O[C@H](O[C@@H]2[C@@H](CO)OC(O[C@@H]3[C@@H](O)[C@H](N)C[C@H](N)[C@H]3O[C@H]3O[C@H](CN)[C@@H](O)[C@H](O)[C@H]3N)[C@@H]2O)[C@H](N)[C@@H](O)[C@@H]1O.O=S(=O)(O)O` (stereo not given in full), the viability score is 1 (active).

As to `CS(=O)(=O)N(CC(=O)Nc1ccccc1Cl)c1ccc(Cl)c(C(F)(F)F)c1`, the viability score was 0.961 (active).

Turning to `N#CC(=Cc1c(F)cccc1Cl)C(=O)Nc1ccc(Cl)cc1`, the viability score is 1.01 (active).

Consider `O=c1cc(CO)occ1O`, for which the viability score is 1.03 (active).

For the molecule `O=C(NCC1CCCN1c1nccs1)C1CC1` (stereo not given), the viability score is 0.99 (active).

On to `CCOCC(=O)Nc1ccc(N2CCCCC2=O)c(C)c1`, for which the viability score was 0.93 (active).

`C[C@H](N[C@@H](CCc1ccccc1)C(=O)O)C(=O)N1CCC[C@H]1C(=O)O.O.O`: the viability score is 0.993 (active).

On to `CN(C)C1C(O)=C(C(N)=O)C(=O)C2(O)C(O)=C3C(=O)c4c(O)ccc(Cl)c4C(O)C3CC12.Cl` (stereo not given), for which the viability score is 0.991 (active).

As for `Cc1ccc(CN2C3=NCCCN3c3ccccc32)cc1.Cl`, the viability score was 0.999 (active).

Take `O=C(O)c1ccc2c(c1)nc(Nc1cccc(Cl)c1)c1ccncc12`: the viability score was 0.986 (active).

Consider `COc1cc(Nc2ncc3c(n2)-c2ccc(Cl)cc2C(c2c(F)cccc2OC)=NC3)ccc1C(=O)O`, for which the viability score was 0.92 (active).

Turning to `CC(C)CN(C[C@@H](O)[C@H](Cc1ccccc1)NC(=O)O[C@H]1CO[C@H]2OCC[C@H]21)S(=O)(=O)c1ccc(N)cc1.CCO`, the viability score was 0.996 (active).

Take `OC(Cn1cncn1)(Cn1cncn1)c1ccc(F)cc1F`: the viability score is 0.988 (active).

Turning to `C=Cc1c(C)c2cc3nc(cc4[nH]c(cc5nc(cc1[nH]2)C(C)=C5CCC(=O)O)c(CCC(=O)OC)c4C)[C@@]1(C)C3=CC=C(C(=O)OC)[C@H]1C(=O)OC`, the viability score is 0.344 (inactive).
